The record followed here is ChEMBL document CHEMBL5308541, “MAIP: An Open-Source Tool to Enrich High-Throughput Screening Output and Identify Novel, Druglike Molecules with Antimalarial Activity” (ACS Med Chem Lett, 2023).

The whole screen tested about 150,000 compounds, of which about 540 (0.36%) showed an effect of 50% or more. The sample holds strong results, similar compounds and a random draw of the others, so the mix is not that of the screen.

The % Inhibition is the relative decrease from the control value, in per cent.

In this test the test system is Plasmodium falciparum. In words: Primary screen in NF54 nanoGlo assay, in single point, at 2uM, 72h; a lower Z score goes with more inhibition. Type of test: functional, Erythrocyte. The note with it: timepoint 72 hour.
Turning to `CC(C)Nc1cc(-c2cc(OC(F)(F)F)ccc2O)ncn1`, the “% Inhibition” value was 1% and the Z score is on record as -0.31.

With `Oc1ccc(OC(F)(F)F)cc1-c1ccc2nccn2n1`, the “% Inhibition” value stood at 86% and the Z score is listed as -17.13.

Regarding `c1cc(-c2noc(C34CCCN(CCC3)C4)n2)cc(-n2ccnc2)c1`, the “% Inhibition” value came out at 9% and the Z score is recorded as -1.87.

Regarding `c1ccc(CNc2ccc(-c3noc(C45CCCN(CCC4)C5)n3)cn2)cc1`, the “% Inhibition” value is reported as 81% and the Z score is given as -17.51.

With `c1ccc(-c2nc3c(c(NCCNc4ncccn4)n2)CCC3)nc1`, the “% Inhibition” value worked out at 41% and the Z score was -7.15.

Take `Cc1cc(F)ccc1CNc1ccc(N2CCN(C)CC2)nc1`: the “% Inhibition” value is reported as 3% and the Z score is recorded as -0.45.

In the case of `OC1(Cn2ccnc2)CCN(Cc2ccnc3ccccc23)CC1`, the “% Inhibition” value was -5% and the Z score was found to be 0.98.

Turning to `Cc1c(CN2CCC(O)(Cn3ccnc3)CC2)[nH]c2c(Cl)cccc12`, the “% Inhibition” value was found to be 95% and the Z score is -16.38.

Take `CCn1cc(-c2cccc(C(=O)N[C@@H](C)CN3CCc4ccccc4C3)c2)cn1`: the “% Inhibition” value turned out to be 53% and the Z score was -10.47.

Regarding `CNC(=O)c1ccc(C(=O)Nc2nc(C3(C)CC3)ns2)cn1`, the “% Inhibition” value is recorded as 23% and the Z score is -4.92.

As for `Cc1cc(C)c(C)c(S(=O)(=O)NC2COCC2Cc2ccncc2)c1C` (centres undefined), the “% Inhibition” value worked out at 0% and the Z score was -0.02.

Take `CCCC(=O)NC1COCC1Cc1ccncc1` (centres undefined): the “% Inhibition” value is listed as 82% and the Z score is -16.24.

For `COCCC(=O)NC1COCC1Cc1ccnc2ccccc12` (centres undefined), the “% Inhibition” value amounted to 1% and the Z score is -0.24.

As for `Cc1nc(N2CCN(CC(=O)NC3CCCCC3)CC2)c2cc[nH]c2n1`, the “% Inhibition” value was -11% and the Z score is given as 2.32.

Regarding `CNc1nc(N2CCN(CC(=O)NC3CCCCC3)CC2)nc2ccccc12`, the “% Inhibition” value is recorded as 80% and the Z score is -14.07.

Turning to `CCN1CCC[C@@H]1CN(CCN(C)C)C(=O)c1ccc(-c2cncnc2)cc1F`, the “% Inhibition” value is listed as 2% and the Z score is reported as -0.24.

As to `Fc1ccc(N2CCC(N[C@@H]3COC4(CCNCC4)C3)CC2)cc1F`, the “% Inhibition” value is reported as 23% and the Z score is -4.05.

As for `N[C@H]1CC[C@@H](NC2CCN(c3ccc(F)c(F)c3)CC2)CC1`, the “% Inhibition” value was determined as 53% and the Z score is listed as -9.21.

On to `CCc1ccc(Nc2nc(C(=O)NCCc3c[nH]cn3)nc3ccccc23)cc1`, for which the “% Inhibition” value amounted to 7% and the Z score is reported as -1.15.

Consider `COc1ccc(-c2cncc(C(=O)NCC3CCN(CCN(C)C)CC3)c2)cc1`, for which the “% Inhibition” value is on record as 94% and the Z score is given as -16.22.

As for `COCCN1CCC(CN(C)C(=O)c2ccc(-c3cncc(N)c3)cc2)CC1`, the “% Inhibition” value was 2% and the Z score is reported as -0.4.

As to `Cc1cc(O)c(Cl)cc1-c1ccc2ncnc(N)c2c1`, the “% Inhibition” value is -5% and the Z score worked out at 0.82.

On to `Cc1cc(O)c(Cl)cc1-c1cccc2c(N)ccnc12`, for which the “% Inhibition” value is 82% and the Z score was -14.53.

Regarding `Cc1cc(O)c(Cl)cc1-c1ccc2nccc(N)c2c1`, the “% Inhibition” value was found to be 91% and the Z score is -15.94.

As to `Cc1cc(O)c(Cl)cc1-c1ncnc2[nH]ccc12`, the “% Inhibition” value was 1% and the Z score is listed as -0.29.

As to `Cn1ccc2c(-c3cccc4c(N)ccnc34)ccnc21`, the “% Inhibition” value is recorded as 6% and the Z score is listed as -1.24.

For the compound `O[C@@H](CNCc1cc2cc(Cl)c(Cl)cc2[nH]1)c1ccc(F)cc1`, the “% Inhibition” value amounted to 76% and the Z score is listed as -13.27.

On to `OC[C@H](CNCc1cc2ccc(F)cc2[nH]1)c1ccccc1Cl`, for which the “% Inhibition” value is on record as 41% and the Z score is -6.28.

Consider `CC(CNc1nc(NCC(C)N2CCOCC2)c2cc(Cl)ccc2n1)N1CCOCC1` (centres undefined), for which the “% Inhibition” value turned out to be 78% and the Z score is reported as -13.62.

For the compound `CCN1CCN(CCOc2ccccc2CN(C)Cc2cccc3cnccc23)CC1`, the “% Inhibition” value is given as 7% and the Z score is on record as -1.54.

Turning to `CN1CCN(CCOc2ccccc2CN(C)Cc2cc3cc(F)ccc3[nH]2)CC1`, the “% Inhibition” value is recorded as 73% and the Z score is -14.51.

On to `c1ccc(-c2ccnc(C3CCN(CC45CNCC4C5)CC3)n2)cc1` (centres undefined), for which the “% Inhibition” value was found to be 89% and the Z score is given as -13.57.

As for `c1cc(N2CCOCC2)nc(C2CCN(CC34CNCC3C4)CC2)n1` (centres undefined), the “% Inhibition” value is given as -8% and the Z score was 1.26.

As to `COc1ccc(-c2ccnc(C3CCN(c4ccnc(C#N)n4)CC3)n2)cc1`, the “% Inhibition” value is listed as -1% and the Z score was determined as 0.14.

For the compound `C[C@H]1CN(C2CCOCC2)CCN1C(=O)NCc1cccc(-c2cccnc2)c1`, the “% Inhibition” value is on record as -1% and the Z score worked out at 0.29.

For the compound `O=C(NCc1cccc(-c2cccnc2)c1)N[C@H]1CCN(C2CCCCC2)C1`, the “% Inhibition” value is recorded as 51% and the Z score was -7.77.

Consider `CC(C)c1ccc(-c2nc(CN3CCCCC3)cc(CN3CCCCC3)c2O)cc1`, for which the “% Inhibition” value is 90% and the Z score is -15.77.

For the compound `Cc1ccc(Nc2ncc(-c3ccc(Cl)c(OC(F)(F)F)c3)cn2)cc1`, the “% Inhibition” value is -5% and the Z score is 1.

On to `CCN1CCN(c2ccc(CNCc3cccc(O)c3)cc2F)CC1`, for which the “% Inhibition” value amounted to 90% and the Z score is listed as -19.29.

As to `CN1CCCN(Cc2ccc(CNCc3cccc(O)c3)cc2)CC1`, the “% Inhibition” value was found to be 17% and the Z score is on record as -3.36.

Take `Cc1nc2ccccc2c(O)c1CC[C@H](C)NC1CCNCC1`: the “% Inhibition” value is reported as -3% and the Z score was determined as 0.51.

Consider `CCCCN(C)C[C@@H](C)NC(=O)CCCN1CCN(c2ccccc2)CC1`, for which the “% Inhibition” value is reported as -5% and the Z score is reported as 1.09.
